{
  "source": "PubChem BioAssay (NCI)",
  "note": "The panel holds about 83,000 compounds, 20% with a hit somewhere; the sample as a whole holds those more often.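 Treatment: one concentration, 48 hours, 96-well format. Scoring: percent growth, with anything below 10 considered active.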 Values without a mark were called inactive. Calls of active or inactive are those of the source.",
  "data": [
    {"system": "OVCAR-3 ovarian", "assay": "NCI-60 one-dose screen, 48 h (100 = growth as untreated, 0 = no growth, -100 = all killed)", "settings": "10 µM", "values": [
      {"smiles": "NC(CSC(c1ccccc1)(c1ccccc1)c1cccc2ccccc12)C(=O)O", "note": "(centres undefined)", "growth": "98.6%"},
      {"smiles": "CC(=O)[C@H]1CC[C@]2(C)[C@@H]1CC[C@@H]1[C@@]3(C)CC(CCC#N)(CCC#N)C(=O)C(C)(C)[C@@H]3CC[C@]12C", "growth": "107%"},
      {"smiles": "NC1=NC(c2ccc(Cl)cc2)C2=C(N1)/C(=C/c1ccc(Cl)cc1)CCC2", "note": "(centres undefined)", "growth": "39.1%"},
      {"smiles": "C/C(=N\\O)c1ccc(NC(=O)CSc2nnc(-c3ccccc3)n2-c2ccccc2)cc1", "growth": "81.4%"},
      {"smiles": "NC1=CC(=O)C(=O)c2cccnc21", "growth": "84%"},
      {"smiles": "C[n+]1c2ccccc2nc2ccccc21", "growth": "4.06% (active)"},
      {"smiles": "COc1cc(-c2nn(-c3ccc(NC(=O)NCCNS(=O)(=O)c4ccc(F)cc4)cc3)cc2-c2ccncc2)ccc1Cl", "growth": "7.55% (active)"},
      {"smiles": "O=C(CSc1nccc(Nc2cccc3ccccc23)n1)c1ccc(Cl)cc1", "growth": "99.5%"},
      {"smiles": "CCCCCCCCCCOC(c1ccccc1)c1ccccc1", "growth": "99.5%"},
      {"smiles": "O=C1/C=C/[C@@H](O)[C@@H]2C[C@@H](O)C[C@H]2/C=C/CCC[C@H](CCc2ccc(C(F)(F)F)cc2)O1", "growth": "-10.4% (active)"},
      {"smiles": "O=C(O)c1cn(C2CC2)c2cc(N3CCN(C(=O)c4cc(-c5ccc(Cl)cc5)nc5ccccc45)CC3)c(F)cc2c1=O", "growth": "100%"},
      {"smiles": "CN(C)CCC1(c2ccccc2)CCN(C)C1=O", "note": "(centres undefined)", "growth": "99.5%"},
      {"smiles": "COc1ccc(Nc2cnc3cc(NS(=O)(=O)c4ccc(C)cc4)ccc3n2)cc1", "growth": "79.8%"},
      {"smiles": "COc1cc(-c2nn(-c3cccc(NC(=O)CCNc4ccc(N5CCOCC5)cc4)c3)cc2-c2ccncc2)ccc1Cl", "growth": "14.1%"}
    ]}
  ]
}
